According to PubChem BioAssay:
The source made the active and inactive calls.

Tests used:
[1] = tested on: PRMT1 (protein arginine N-methyltransferase 1); assay: PRMT1 binders on small-molecule microarrays, primary screen, biochemical, small-molecule microarray, 635 nm fluorescence (AID 1088); conditions: small-molecule microarray binding, higher = more signal;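 note: binding of Prmt1 protein to compounds spotted on small-molecule microarray slides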
[2] = yeast growth modulation, basal conditions, primary screen, YJM789 clinical isolate, OD600, 24 h (AID 1089);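 note: growth of clinical yeast isolate S. cerevisiae YJM 789 seeded 1000 cells per well; test concentration not given here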; conditions: S. cerevisiae YJM789 growth, higher = more signal, called active from +8 up or from −8 down
[3] = fission yeast growth modulation, primary screen, strain 972, OD600, 24 h, no modulator (AID 1090);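 note: basal condition with compound alone and no growth modifier present; test concentration not given here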; conditions: S. pombe 972 growth, higher = more signal, called active from +8 up or from −8 down
[4] = S. cerevisiae growth modulation with rapamycin, primary screen, strain BY4716, OD600, 96 h (AID 1091); conditions: higher = more signal, called active from +8 up or from −8 down; note: test concentration not given here
[5] = target: Torsin-1A-interacting protein 2 (Homo sapiens) (UniProt Q8NFQ8); assay: LULL1 binders on small-molecule microarray, primary screen, cell lysate, human LULL1 lysate, 635/667 nm fluorescence (AID 1092); conditions: hLULL1 lysate binding, 635 nm fluorescence, higher = more signal;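 note: probe is lysate of COS7 cells overexpressing human LULL1; score merges per-feature 667 nm fluorescence with signal-to-noise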
Chain of Torsin-1A-interacting protein 2 (Homo sapiens) (Q8NFQ8 whole entry, looked up): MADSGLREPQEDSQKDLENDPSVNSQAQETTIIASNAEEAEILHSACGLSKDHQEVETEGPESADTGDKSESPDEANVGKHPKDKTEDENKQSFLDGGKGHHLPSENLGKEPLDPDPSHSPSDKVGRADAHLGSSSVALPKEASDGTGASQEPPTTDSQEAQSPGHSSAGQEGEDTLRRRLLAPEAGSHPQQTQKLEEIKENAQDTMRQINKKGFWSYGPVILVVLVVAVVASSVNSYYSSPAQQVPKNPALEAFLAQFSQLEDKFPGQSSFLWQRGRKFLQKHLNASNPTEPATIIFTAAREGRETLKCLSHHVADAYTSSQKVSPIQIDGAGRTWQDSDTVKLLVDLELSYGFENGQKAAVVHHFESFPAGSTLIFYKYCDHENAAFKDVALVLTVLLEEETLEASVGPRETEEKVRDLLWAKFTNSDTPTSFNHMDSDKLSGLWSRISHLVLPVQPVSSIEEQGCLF

[6] = E. coli growth modulation, two-sided OD650, primary screen, E. coli filamentation project, strain DRC41, 24 h (AID 1093); conditions: OD650, 24 h, higher = more signal, called active from +8 up or from −8 down;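 note: MC1000 strain lacking acrAB efflux and sulA so SOS filamentation is blocked; test concentration not given here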
[7] = small-molecule microarray binders of probe aLefty2, primary screen, biochemical, biotinylated probe, 635/667 nm fluorescence (AID 1094); conditions: higher = more signal;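 note: score merges spot fluorescence near 667 nm with spot signal-to-noise ratio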
[8] = tested on: Noggin (protein binding on small-molecule microarray); assay: Noggin binders on small-molecule microarray, primary screen, biochemical, 635/667 nm fluorescence (AID 1095); conditions: 635 nm fluorescence, higher = more signal;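 note: score merges 667 nm feature fluorescence with signal to noise over triplicate slides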
[9] = target: Neurogenic locus notch homolog protein 3 (Homo sapiens) (UniProt Q9UM47); assay: NOTCH3 binders on small-molecule microarray, primary screen, biochemical, 635/667 nm fluorescence (AID 1096); conditions: NOTCH3 binding, 635 nm fluorescence, higher = more signal
Chain of Neurogenic locus notch homolog protein 3 (Homo sapiens) (Q9UM47 whole entry, looked up): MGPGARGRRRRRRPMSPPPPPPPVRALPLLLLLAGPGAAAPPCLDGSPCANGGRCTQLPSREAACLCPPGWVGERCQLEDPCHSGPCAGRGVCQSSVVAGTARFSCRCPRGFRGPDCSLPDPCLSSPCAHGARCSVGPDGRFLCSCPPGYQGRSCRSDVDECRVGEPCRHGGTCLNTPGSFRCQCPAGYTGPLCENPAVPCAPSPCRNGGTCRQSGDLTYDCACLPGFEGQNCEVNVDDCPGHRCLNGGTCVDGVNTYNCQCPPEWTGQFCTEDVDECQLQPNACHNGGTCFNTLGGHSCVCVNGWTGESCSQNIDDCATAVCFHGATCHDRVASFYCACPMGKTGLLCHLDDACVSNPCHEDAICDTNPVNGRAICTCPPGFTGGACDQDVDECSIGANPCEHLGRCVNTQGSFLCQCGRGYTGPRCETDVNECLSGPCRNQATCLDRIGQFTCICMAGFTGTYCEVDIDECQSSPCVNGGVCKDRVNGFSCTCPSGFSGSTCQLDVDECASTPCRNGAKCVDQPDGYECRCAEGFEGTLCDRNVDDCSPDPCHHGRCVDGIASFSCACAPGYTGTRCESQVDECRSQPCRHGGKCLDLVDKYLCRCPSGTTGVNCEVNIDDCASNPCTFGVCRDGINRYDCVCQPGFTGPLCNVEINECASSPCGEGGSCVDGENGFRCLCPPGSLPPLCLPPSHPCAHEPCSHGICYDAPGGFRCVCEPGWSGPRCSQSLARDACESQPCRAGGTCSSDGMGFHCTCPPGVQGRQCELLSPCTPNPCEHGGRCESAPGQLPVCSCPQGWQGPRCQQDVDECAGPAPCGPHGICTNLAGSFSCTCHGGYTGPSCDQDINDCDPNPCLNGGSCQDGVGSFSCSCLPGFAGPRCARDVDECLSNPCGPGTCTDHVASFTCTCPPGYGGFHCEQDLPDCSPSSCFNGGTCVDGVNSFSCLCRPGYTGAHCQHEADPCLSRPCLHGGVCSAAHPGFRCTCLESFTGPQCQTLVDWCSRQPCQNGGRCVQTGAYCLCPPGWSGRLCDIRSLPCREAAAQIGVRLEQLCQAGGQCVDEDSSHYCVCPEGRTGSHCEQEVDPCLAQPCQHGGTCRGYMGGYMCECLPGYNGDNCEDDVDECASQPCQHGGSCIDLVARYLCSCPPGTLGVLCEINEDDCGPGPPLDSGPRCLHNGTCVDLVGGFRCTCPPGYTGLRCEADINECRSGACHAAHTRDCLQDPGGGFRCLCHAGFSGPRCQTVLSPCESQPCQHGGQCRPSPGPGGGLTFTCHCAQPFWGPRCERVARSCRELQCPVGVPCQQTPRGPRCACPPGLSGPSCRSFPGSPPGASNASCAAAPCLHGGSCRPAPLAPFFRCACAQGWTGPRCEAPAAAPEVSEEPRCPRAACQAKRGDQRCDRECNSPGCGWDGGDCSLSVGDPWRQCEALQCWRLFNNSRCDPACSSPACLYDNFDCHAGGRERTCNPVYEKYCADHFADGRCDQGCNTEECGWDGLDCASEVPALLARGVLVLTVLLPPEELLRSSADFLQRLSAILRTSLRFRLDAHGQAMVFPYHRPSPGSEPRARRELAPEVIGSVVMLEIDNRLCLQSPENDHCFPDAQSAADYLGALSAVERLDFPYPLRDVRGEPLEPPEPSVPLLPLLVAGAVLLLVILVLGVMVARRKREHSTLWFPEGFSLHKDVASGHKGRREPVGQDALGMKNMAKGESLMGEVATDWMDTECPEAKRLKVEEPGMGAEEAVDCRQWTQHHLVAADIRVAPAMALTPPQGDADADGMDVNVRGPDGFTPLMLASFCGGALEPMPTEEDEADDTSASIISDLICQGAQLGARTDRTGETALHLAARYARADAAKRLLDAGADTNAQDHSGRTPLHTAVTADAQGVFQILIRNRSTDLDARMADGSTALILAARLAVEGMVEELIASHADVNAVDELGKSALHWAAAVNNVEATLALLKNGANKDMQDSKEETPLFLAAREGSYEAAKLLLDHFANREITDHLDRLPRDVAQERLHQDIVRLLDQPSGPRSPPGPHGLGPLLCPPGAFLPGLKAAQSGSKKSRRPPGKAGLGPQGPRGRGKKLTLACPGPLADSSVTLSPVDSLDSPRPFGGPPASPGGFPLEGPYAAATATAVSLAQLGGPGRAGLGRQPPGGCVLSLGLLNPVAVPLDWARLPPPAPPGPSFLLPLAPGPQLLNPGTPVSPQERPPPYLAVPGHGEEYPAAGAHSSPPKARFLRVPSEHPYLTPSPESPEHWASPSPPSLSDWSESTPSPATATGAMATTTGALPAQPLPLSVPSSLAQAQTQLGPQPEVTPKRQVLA

[10] = small-molecule microarray binders of probe aEGFR, primary screen, biochemical, biotinylated probe, 635/667 nm fluorescence (AID 1097); conditions: higher = more signal;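 note: probe is a biotinylated anti-EGFR antibody binding compounds printed on slides; score combines fluorescence near 667 nm and signal to noise of each spot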
[11] = tested on: Plasmodium falciparum Sir2 (PF13_0152, Sir2A); assay: pfSir2 binders on small-molecule microarrays, primary screen, biochemical, small-molecule microarray, 635 nm fluorescence (AID 1098); conditions: small-molecule microarray binding, fluorescence 635 nm; higher = more signal;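 note: score merges spot fluorescence intensity with its signal-to-noise ratio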
[12] = small-molecule microarray binders of probe aDKK1, primary screen, biochemical, biotinylated probe, 635/667 nm fluorescence (AID 1099); conditions: higher = more signal;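 note: score merges 667nm spot fluorescence with signal to noise across triplicate slides; reference of the scale not given here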
[13] = small-molecule microarray binders of probe aCHRDL2, primary screen, biochemical, biotinylated probe, 635/667 nm fluorescence (AID 1100); conditions: higher = more signal
[14] = splicing luciferase reporter signal modulators, primary screen, spliceosome inhibition project, cell-based, HEK293, splice +/- reporter (AID 1101); conditions: luminescence, 24 h, higher = more signal, called active from +8 up or from −8 down;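 note: HEK293 cells carrying a splicing-competent luciferase reporter gene; test concentration not given here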
[15] = target: Fibroblast growth factor 10 (Homo sapiens) (UniProt O15520); assay: FGF10 binders on small-molecule microarrays, primary screen, biochemical, small-molecule microarray, 635 nm fluorescence (AID 1102); conditions: FGF10 binding, fluorescence 635 nm, higher = more signal
Chain of Fibroblast growth factor 10 (Homo sapiens) (O15520 whole entry, looked up): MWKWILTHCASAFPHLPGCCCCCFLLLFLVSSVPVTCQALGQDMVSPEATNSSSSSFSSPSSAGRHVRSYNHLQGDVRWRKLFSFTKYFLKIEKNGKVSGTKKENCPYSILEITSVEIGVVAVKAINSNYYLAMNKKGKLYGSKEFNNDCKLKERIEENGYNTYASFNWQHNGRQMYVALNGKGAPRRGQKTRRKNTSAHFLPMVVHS

[16] = tested on: glycogen synthase kinase-3 (GSK3A per assay name; protocol says GSK3B); assay: GSK3 binders on small-molecule microarrays, primary screen, biochemical, small-molecule microarray, 635 nm fluorescence, GSK3A (AID 1103); conditions: small-molecule microarray binding, fluorescence 635 nm; higher = more signal; note: the record names both GSK3A and GSK3B
[17] = target: Epidermal growth factor receptor (Homo sapiens) (UniProt P00533); assay: EGFR binders on small-molecule microarrays, primary screen, biochemical, small-molecule microarray, 635 nm fluorescence (AID 1104); conditions: EGFR binding, higher = more signal;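 note: score merges 667 nm emission intensity with spot signal to noise over triplicate slides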
Chain of Epidermal growth factor receptor (Homo sapiens) (P00533 whole entry, looked up): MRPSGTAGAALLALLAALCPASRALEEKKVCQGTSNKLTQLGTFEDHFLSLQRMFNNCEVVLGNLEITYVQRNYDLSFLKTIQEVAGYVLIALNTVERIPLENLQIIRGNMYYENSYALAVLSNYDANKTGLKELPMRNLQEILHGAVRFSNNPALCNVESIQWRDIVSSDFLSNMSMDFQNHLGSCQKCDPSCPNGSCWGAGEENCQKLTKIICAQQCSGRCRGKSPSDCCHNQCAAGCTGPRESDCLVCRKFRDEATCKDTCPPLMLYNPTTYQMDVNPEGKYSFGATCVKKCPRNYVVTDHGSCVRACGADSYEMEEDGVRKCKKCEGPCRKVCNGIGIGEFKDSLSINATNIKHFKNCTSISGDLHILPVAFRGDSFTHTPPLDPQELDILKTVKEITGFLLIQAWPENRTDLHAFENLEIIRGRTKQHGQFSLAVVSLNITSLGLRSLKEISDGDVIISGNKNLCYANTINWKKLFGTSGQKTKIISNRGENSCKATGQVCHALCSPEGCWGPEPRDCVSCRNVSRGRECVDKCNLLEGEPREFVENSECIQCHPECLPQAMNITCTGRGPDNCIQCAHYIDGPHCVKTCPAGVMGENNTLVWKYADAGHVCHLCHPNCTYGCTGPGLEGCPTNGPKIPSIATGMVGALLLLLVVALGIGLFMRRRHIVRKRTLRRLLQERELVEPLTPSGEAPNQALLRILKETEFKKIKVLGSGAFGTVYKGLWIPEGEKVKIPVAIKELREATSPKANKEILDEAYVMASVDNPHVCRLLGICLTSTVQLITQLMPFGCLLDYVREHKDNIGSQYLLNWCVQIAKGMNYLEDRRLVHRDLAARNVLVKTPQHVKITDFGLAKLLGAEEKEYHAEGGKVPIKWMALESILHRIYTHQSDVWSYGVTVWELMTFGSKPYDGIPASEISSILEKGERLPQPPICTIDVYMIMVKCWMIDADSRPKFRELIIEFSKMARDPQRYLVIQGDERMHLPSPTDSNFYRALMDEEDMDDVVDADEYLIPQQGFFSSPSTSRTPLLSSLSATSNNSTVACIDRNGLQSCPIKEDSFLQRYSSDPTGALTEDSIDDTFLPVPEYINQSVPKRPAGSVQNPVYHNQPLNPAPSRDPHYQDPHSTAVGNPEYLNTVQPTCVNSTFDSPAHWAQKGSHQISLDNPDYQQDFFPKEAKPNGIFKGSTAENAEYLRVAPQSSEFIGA

[18] = target: Follistatin-related protein 3 (Homo sapiens) (UniProt O95633); assay: FSTL3 binders on small-molecule microarrays, primary screen, biochemical, small-molecule microarray, 635 nm fluorescence (AID 1105); conditions: FSTL3 binding, higher = more signal;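 note: score merges emission near 667 nm and signal to noise per printed spot across three slides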
Chain of Follistatin-related protein 3 (Homo sapiens) (O95633 whole entry, looked up): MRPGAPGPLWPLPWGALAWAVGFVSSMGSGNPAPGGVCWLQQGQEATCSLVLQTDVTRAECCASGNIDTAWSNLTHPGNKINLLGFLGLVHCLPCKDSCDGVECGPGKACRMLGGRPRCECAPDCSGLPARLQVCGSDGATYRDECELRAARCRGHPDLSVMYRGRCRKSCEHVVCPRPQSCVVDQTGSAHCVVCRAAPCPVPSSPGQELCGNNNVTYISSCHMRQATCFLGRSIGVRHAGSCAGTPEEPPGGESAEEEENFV

[19] = target: Dickkopf-related protein 1 (Homo sapiens) (UniProt O94907); assay: DKK1 binders on small-molecule microarrays, primary screen, biochemical, small-molecule microarray, 635 nm fluorescence scan (AID 1106); conditions: DKK1 binding, higher = more signal;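 note: score merges emission near 667 nm with signal to noise over three replicate slides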
Chain of Dickkopf-related protein 1 (Homo sapiens) (O94907 whole entry, looked up): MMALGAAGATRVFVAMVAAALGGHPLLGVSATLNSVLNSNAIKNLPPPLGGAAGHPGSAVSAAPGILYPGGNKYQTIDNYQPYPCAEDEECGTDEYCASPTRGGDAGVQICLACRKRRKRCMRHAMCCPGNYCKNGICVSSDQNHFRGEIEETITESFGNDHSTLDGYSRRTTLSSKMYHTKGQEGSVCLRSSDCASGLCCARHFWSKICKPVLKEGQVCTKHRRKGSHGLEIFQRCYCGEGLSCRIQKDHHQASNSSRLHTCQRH

[20] = tested on: Inhibin beta A chain (activin A); assay: INHBA (activin A) binders on microarrays, primary screen, biochemical, small-molecule microarray, 635 nm fluorescence scan (AID 1107); conditions: small-molecule microarray binding, higher = more signal;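 note: mouse activin A protein probed at 4.33 µg/mL on printed slides; score merges bound-protein fluorescence near 667 nm with spot signal-to-noise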

SMILES	composite z-score [1]	z-score [2]	z-score [3]	z-score [4]	composite z-score [5]	z-score [6]	composite z-score [7]	composite z-score [8]	composite z-score [9]	composite z-score [10]	composite z-score [11]	composite z-score [12]	composite z-score [13]	z-score [14]	composite z-score [15]	composite z-score [16]	composite z-score [17]	composite z-score [18]	composite z-score [19]	composite z-score [20]
COC(=O)[C@@]1(Cc2ccc(OC)cc2)[C@H]2c3cc(C(=O)N4CCCC4)n(CCCNc4ncc(C(F)(F)F)cc4Cl)c3C[C@H]2CN1C(=O)c1ccccc1	0.0457	-0.496 (inactive)	1.11 (inactive)	1.35 (inactive)	1.8	-0.537 (inactive)	0.987	0.341	0.656	0.939	0.596	1.63	0.941	-2.98 (inactive)	0.595	0.673	0.659	0.95	0.244	1.11
CN(C)CCCCCCNC(=O)[C@@H]1C[C@@H]2C(=O)N3CCC[C@H]3C(=O)N2[C@@H]1c1ccc(O)cc1	1.53	-3.92 (inactive)	-0.974 (inactive)	-0.982 (inactive)	2.51	0.434 (inactive)	0.312	1.5	1.05	0.28	0.609	0.381	0.234	-1.51 (inactive)	1.1	1.34	0.842	1.48	1.69	0.254
CCOc1cc(C(O)C2C=CC3C(=O)N(c4ccccc4)C(=O)C3N2Nc2ccc(C(C)C)cc2)ccc1O (stereo not given)	1.55	0.471 (inactive)	-1.28 (inactive)	0.597 (inactive)	3.42	-1.14 (inactive)	0.0261	0.107	1.1	-0.0581	1.5	0.712	1.01	0.21 (inactive)	0.726	1.05	0.147	0.912	-0.332	0.73
CCCCN1CC=CC23O[C@@H]4C=CCOC(=O)[C@@H]4[C@H]2C(=O)N(CCCCCCO)[C@@H]3C1=O (stereo not given in full)	-0.598	-0.992 (inactive)	-0.053 (inactive)	-0.362 (inactive)	1.57	-0.44 (inactive)	-0.0665	-1.84	-0.61	-0.244	1.77	0.159	0.552	0.381 (inactive)	-0.988	-1	-1.5	-1.38	-1.28	0.65
COCCCNC(=O)[C@@H]1c2ccccc2C(=O)N(Cc2ccccc2OC)[C@H]1c1ccc(CO)cc1	-0.244	0.118 (inactive)	-0.757 (inactive)	-0.921 (inactive)	2.56	-0.0935 (inactive)	-0.157	1.68	0.876	-0.115	0.342	-0.257	0.287	-1.06 (inactive)	0.621	-0.177	0.238	0.403	0.56	0.344
O=C1[C@@]23C=C(Br)[C@H](C[C@@H]2COC3)[C@]12CO2	-1.63	-0.241 (inactive)	-9 (active)	0.403 (inactive)	0.246	-0.366 (inactive)	-0.14	-1.31	-1.5	-0.272	-1.5	-0.183	-0.188	1.91 (inactive)	-0.573	-0.88	-1.24	-0.858	-0.297	1.69
O=C(NCc1ccccc1)[C@@H]1c2ccccc2C(=O)N(C2Cc3ccccc3C2)[C@H]1c1ccc(CO)cc1	1.56	0.106 (inactive)	0.287 (inactive)	0.644 (inactive)	2.03	-0.874 (inactive)	0.126	0.149	1.03	0.194	0.81	0.689	1.01	-0.0178 (inactive)	0.732	0.737	-0.318	0.475	0.0698	0.344
COC(=O)c1c(CC[C@@H](CO)NC(=O)NCCc2c[nH]c3ccccc23)oc(C(=O)Cc2ccccc2)c1C(=O)OC	0.578	0.433 (inactive)	0.215 (inactive)	-1.62 (inactive)	1.53	0.528 (inactive)	-0.117	0.145	0.316	-0.126	0.176	-0.281	-0.805	-0.251 (inactive)	0.48	0.429	0.398	0.321	0.263	0.553
O=C(O)[C@H](Cc1ccccc1)n1cc(-c2ccccc2)nn1	0.112	0.306 (inactive)	0.865 (inactive)	0.173 (inactive)	1.03	-0.741 (inactive)	-0.0592	0.197	0.185	0.119	0.0064	-0.284	-0.367	-0.544 (inactive)	0.467	0.569	0.293	0.179	0.31	0.267
C=C(CCCC)/C(=C/C[C@H](OC(=O)c1ccncc1)c1ccc(OCCO)cc1)c1cc(C(=O)OC)ccc1OC	0.834	0.992 (inactive)	-0.78 (inactive)	-0.676 (inactive)	1.27	0.987 (inactive)	-0.187	-0.395	-0.0191	0.689	0.694	-0.172	-0.116	-1.14 (inactive)	0.752	-0.139	0.053	0.14	0.204	1.29
C=C[C@H](C)[C@@H](OC(=O)Nc1ccc(SC)cc1)c1ccc(O)c2ccccc12	1.28	-24.3 (active)	-20.7 (active)	-1.88 (inactive)	1.89	1.22 (inactive)	-0.0159	0.936	1.11	0.137	1.3	-0.118	0.216	-0.8 (inactive)	1.33	1.28	1.07	1.44	1.34	0.482
NC(=O)[C@@H]1[C@H]2C(=O)O[C@H](c3ccccc3)[C@H](c3ccccc3)N2[C@H](c2ccc(O)cc2)[C@@]12C(=O)Nc1ccc(C#CC3=CCCCC3)cc12	1.55	1.98 (inactive)	1.4 (inactive)	2.74 (inactive)	3.22	-0.716 (inactive)	-0.21	0.87	1.11	-0.176	0.735	-0.0562	-0.42	-2.28 (inactive)	0.676	0.439	-0.122	0.31	-0.333	0.763
CCOC(=O)C[C@H]1[C@H](OC(=O)c2cc3ccccc3oc2=O)[C@@H](NC(=O)CC(C)C)c2cc(OCCCO)ccc2N1C(=O)c1ccccc1	0.983	-0.789 (inactive)	-0.769 (inactive)	-0.193 (inactive)	1.52	2.64 (inactive)	-0.0661	0.805	0.606	-0.0828	0.0288	-0.179	-0.428	-1.04 (inactive)	0.644	0.53	0.393	0.358	0.371	-0.0294
CO[C@H]1O[C@H](CO)[C@@H](OC(=O)Nc2cccc(F)c2)[C@H](OC(=O)Nc2ccccc2)[C@H]1OC(=O)Nc1ccccc1	1.54	1.63 (inactive)	1.1 (inactive)	5.68 (inactive)	3.37	-0.168 (inactive)	-0.0285	0.828	1.11	0.0778	1.46	-0.0312	0.55	-0.0505 (inactive)	1.52	1.35	0.162	1.49	0.18	0.417
CCCCN1CC=CC23O[C@@H]4C=CCCOC(=O)C4[C@H]2C(=O)N(CCCCCO)[C@@H]3C1=O (stereo not given in full)	-0.726	-0.494 (inactive)	0.0411 (inactive)	0.025 (inactive)	0.905	-0.0111 (inactive)	-0.168	-0.548	-0.73	-0.0987	1.2	-0.359	0.413	-0.268 (inactive)	-1.1	-0.649	-0.95	-1.15	-0.787	0.26
COC(=O)[C@]1(CCC(=O)OC(C)(C)C)N=C(c2ccc(OCCCO)cc2)O[C@@H]1c1ccccc1	1.14	-0.401 (inactive)	-1.72 (inactive)	1.97 (inactive)	1.4	2.85 (inactive)	0.289	-0.499	0.0628	-0.0689	1.37	0.46	0.779	-0.783 (inactive)	-0.361	-0.495	-0.754	-0.577	-0.563	-0.0102
C=CC[C@]1(C(=O)NCc2ccccc2)N=C(c2ccc(OCCCO)cc2)O[C@H]1c1ccccc1CN=[N+]=[N-]	1.35	-0.755 (inactive)	-0.175 (inactive)	1.54 (inactive)	2.87	-0.765 (inactive)	0.0634	0.853	1.06	0.107	1.51	0.709	0.899	-0.169 (inactive)	1.19	1.24	0.171	1.39	0.607	0.835
C=CCC(OC(C)=O)[C@@H]1[C@@H](N(Cc2ccc(-c3cccc(C(F)(F)F)c3)o2)C(=O)c2cccc3ccccc23)c2cc(OCCCO)ccc2N1C(=O)Cc1ccc2ccccc2c1 (stereo not given in full)	0.263	0.1 (inactive)	-0.463 (inactive)	0.133 (inactive)	0.878	-0.57 (inactive)	-0.106	0.01	0.0384	-0.146	0.25	0.102	0.291	-0.896 (inactive)	0.0246	-1.07	-0.352	0.117	-0.282	0.95
CC(c1ccccc1)C(O)C1C=CC2C(=O)N(c3ccccc3)C(=O)C2N1Nc1ccccc1 (stereo not given)	1.54	0.205 (inactive)	1.23 (inactive)	0.442 (inactive)	3.62	-0.702 (inactive)	0.0008	0.833	1.05	0.0038	1.18	0.807	0.818	-0.716 (inactive)	1.4	0.297	0.177	1.46	-0.0656	0.215
CCCCC(=C=CC[C@@H](O)c1ccc(CO)o1)CCO	0.954	1.46 (inactive)	-0.614 (inactive)	0.297 (inactive)	0.418	0.572 (inactive)	-0.13	0.436	0.0341	-0.071	0.175	-0.119	-0.479	0.37 (inactive)	0.788	0.621	-0.617	-0.0762	0.294	1.26
